Assay outcomes deposited in PubChem by National Center for Advancing Translational Sciences (NCATS).
The sample as a whole holds a higher share of hits than the screen did.
CHX counter – counter-screen hit for Shiga toxin inhibitors, cycloheximide; cell reporter, cycloheximide protein synthesis inhibition counterscreen; AID 2314; hit rate 12% among 300,000; max response, %; in the data active = max response mostly above about 13%, no sharp cut-off; inactive = mostly below about 14%; also: read at 38.3 µM for the half of the compounds with a filed dose; 0% is about no effect
LmPK inh – inhibitors of Leishmania mexicana pyruvate kinase | Potency, µM (highest dose often 57.5 µM), for the others: at the highest dose activity change, negative = inhibition, actives largely listed as inhibitors | purified LmPK, Kinase-Glo ATP luminescence, 1 h | hit rate 0.37% among 290,000 | Q27686 | AID 1721; also: potency is read from the fitted curve at half-maximal effect; % is scaled to controls: 0 for no effect and ±100 for the full control effect
Target sequence (Q27686 whole entry, looked up): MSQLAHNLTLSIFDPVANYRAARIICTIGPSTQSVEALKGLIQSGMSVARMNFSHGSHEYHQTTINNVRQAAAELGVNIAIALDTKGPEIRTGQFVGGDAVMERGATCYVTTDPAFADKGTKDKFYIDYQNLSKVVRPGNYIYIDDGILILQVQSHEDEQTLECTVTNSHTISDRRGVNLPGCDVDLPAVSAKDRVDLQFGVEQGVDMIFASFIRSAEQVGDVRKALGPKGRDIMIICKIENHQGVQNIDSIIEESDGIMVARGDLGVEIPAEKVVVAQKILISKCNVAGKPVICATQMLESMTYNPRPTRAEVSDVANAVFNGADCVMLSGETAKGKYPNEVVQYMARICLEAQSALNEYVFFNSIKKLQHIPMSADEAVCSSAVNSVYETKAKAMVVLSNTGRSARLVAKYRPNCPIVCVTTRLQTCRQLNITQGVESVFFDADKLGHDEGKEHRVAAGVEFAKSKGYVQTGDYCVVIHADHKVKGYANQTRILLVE
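Purified LmPK (0.1 nM) with 0.5 mM PEP and 0.1 mM ADP in imidazole buffer pH 7.2 with MgCl2/KCl, 1 h at room temperature. ATP formed was read by luciferase luminescence and normalized to no-enzyme and uninhibited controls.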
TbPYK inhibitor – T. brucei pyruvate kinase inhibition | Q57TT1 | hit rate 0.12% among 410,000 | Potency, µM (series often up to 76.8 µM), without a hit: at the highest dose activity, negative = inhibition, hits mostly inhibitors | TbPYK enzyme, Kinase-Glo Plus ATP luminescence, 45 min | AID 624173; also: potency is read from the fitted curve at half-maximal effect; % is scaled to controls: 0 for no effect and ±100 for the full control effect; nearly all actives have a fitted effect of over 50% in size
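Luminescence from Kinase-Glo Plus, added after a 45-minute room-temperature reaction, served as the end-point read-out. The enzyme and substrate were preincubated with compound before ADP (130 uM final) initiated turnover. Concentration-effect curves came from normalized qHTS data.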
FBPA Giardia inh – Giardia lamblia aldolase inhibition; hit rate 0.71% among 290,000; purified Giardia FBPA; Potency, µM (doses to about 59.6 µM), inactives show top-dose activity, negative = inhibition, hits mostly inhibitors; AID 2451; also: potency is read from the fitted curve at half-maximal effect; % is scaled to controls: 0 for no effect and ±100 for the full control effect; nearly all actives have a fitted effect of over 55% in size
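40 nM FBPA preincubated 10 min at RT with compound (up to 57.5 uM final), then substrate plus GAPDH/TPI/NAD/arsenate coupling and diaphorase/resazurin added. Fluorescence read after 20 min at RT, 525/598 nm.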
Shiga toxin inh – blocks Shiga toxin action in Vero cells; Vero cells, Shiga toxin protein synthesis inhibition reporter; inhibition, % at 38.7 µM; hit rate 9.2% among 290,000; AID 2315; in the data active = inhibition mostly above about 28%, no sharp cut-off; inactive = mostly below about 43%; also: 0% is about no effect
Sm TGR inh – blocks Schistosoma mansoni thioredoxin glutathione reductase; Q962Y6; purified TGR, DTNB reduction, TNB absorbance 405 nm; Potency, µM (doses to about 114 µM), without a hit: at the top dose activity change, negative = inhibition, actives largely listed as inhibitors; hit rate 3% among 360,000; AID 485364; also: potency is read from the fitted curve at half-maximal effect; % is scaled to controls: 0 for no effect and ±100 for the full control effect; nearly all actives have a fitted effect of over 60% in size
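TGR 20 nM + NADPH 100 uM (dispensed conc.), cpd preinc 15 min RT; start with NADPH (500 uM addition) then DTNB (15 mM addition). Kinetic TNB absorbance, 405 nm filter. Four-parameter Hill fit across titration.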
The depositor's hits bear a star; ? = inconclusive; . = not tested or not shown; + = active, no number; [ ] = another dose, or the depositor's remark. Unless noted, calls follow the shape of the dose curve; as a rule, active = well fitted curve in the direction sought with a large enough effect; inconclusive = small, poorly fitted or top-dose-only effect, or another doubt; inactive = no such curve, though single readings can be large; an effect the other way counts as inactive or inconclusive.

SMILES | CHX counter | LmPK inh | TbPYK inhibitor | FBPA Giardia inh | Shiga toxin inh | Sm TGR inh
O=C(Nc1ccc2ccccc2c1)c1ccc(NS(=O)(=O)c2ccc(Br)s2)cc1 | 36* | -1% | 8% | -2% | 46* | -9%
COc1ccc(CCNC(=O)Cn2nc(C)n3c(cc4occc43)c2=O)cc1OC | . | . | -3% | . | . | -10%
C#CCNC(=O)C1=C[C@@H](C2CCCCC2)C[C@@H](OCCCCO)O1 | 15* | 10% | 1% | -29% | 26 | 13µM*
CN(CC(=O)Nc1cccc(S(=O)(=O)NC2=NCCC2)c1)Cc1cccc(F)c1 | . | . | -8% | . | . | 8%
CN1CCN(c2ccc(/C=C3\C(=O)NC(=S)N(c4cccc(Br)c4)C3=O)o2)CC1 | -1 | -5% | -14% | -8% | 2 | -5%
Cc1ccc(F)cc1-c1ccc(C(=O)N=C(N)N)o1 | 32* | . | . | 0% | 60* | .
CC(=O)CC(=O)Nc1ccc(Cl)cn1 | -4 | 1% | -5% | -3% | -9 | .
N#C/C(=C\c1ccccc1)c1ccccn1 | 31* | -22% | -2% | 3% | 91* | -7%
COc1ccc(OC)c(NC(=O)C(C)n2c(=O)c(-c3ccccc3NC(C)=O)nc3ccccc32)c1 (stereo not given) | . | . | 2% | . | . | -5%
COc1ccc(-c2nc[nH]c2[N+](=O)[O-])cc1 | 13 | 4% | 0% | -6% | -5 | 0%
CCOC(=O)c1c(NC(=O)COC(=O)c2ccccn2)sc(C)c1C | . | . | -6% | . | . | -11%
COCCCNCCCCOc1ccc(OCc2ccccc2)cc1 | 30* | -1% | -4% | ? | 97* | .
CN(Cc1ccco1)C(=O)c1ccc2c(c1)N(Cc1ccccc1F)C(=O)c1ccccc1S2 | . | . | 1% | . | . | ?
COc1cc(/C=C(\C#N)c2nc(-c3cc4ccccc4oc3=O)cs2)ccc1O | -3 | 1% | -15% | 3% | 3 | -24%
COc1ccc(CCNC(=O)CC2(CC3=NS(=O)(=O)c4ccccc4N3)CCCC2)cc1OC | 6 | -4% | 4% | . | 9 | -17%
O=C(Nc1ccccc1C(=O)Nc1nccs1)c1ccccc1 | . | . | -3% | . | . | .
COc1ccc(C(=O)Nc2nc3ccc(OC)cc3s2)cc1 | 39* | -2% | -1% | -23% | 68* | -11%
CCC(=O)c1ccc(OCC(=O)Nc2ccc3c(c2)OCCO3)cc1 | . | . | 2% | . | . | .
CC(=O)c1ccc(NC(=O)COC(=O)C2CC3C=CC2C3)cc1 (stereo not given) | . | . | -1% | . | . | .
C[C@@H](NC(=O)[C@@H]1Cc2ccccc2CN1C(=O)OC(C)(C)C)C(=O)NCc1ccco1 | 6 | 1% | 0% | . | 3 | -12%
CC(C)c1ccc(C(=O)NC(=S)NCc2cccnc2)cc1 | 16* | 0% | -11% | 0% | + | ?
CN(C)CCNc1cnn(-c2ccccc2)c(=O)c1Cl | 17* | 6% | 6% | 6% | 55 | 13%
O=C(NCC1CCOCC1)c1cc(COc2cccc(C(F)(F)F)c2)on1 | -3 | -5% | 1% | 12% | -2 | -21%
CC(CNC(=O)Cn1ccc2cc(S(=O)(=O)N3CCCCCC3)ccc21)c1ccccc1 (stereo not given) | . | . | 0% | . | . | -4%
Cc1ccc(-c2c3c(=O)n(C)c(=O)n(C)c3c3c(C)nc4ccccc4n23)cc1 | . | . | -2% | . | . | 1%
SMILES | CHX counter | LmPK inh | TbPYK inhibitor | FBPA Giardia inh | Shiga toxin inh | Sm TGR inh
Cc1ncc(CSc2nnnn2-c2ccccc2)c(N)n1 | -1 | -3% | 2% | 4% | -14 | 45µM*
CCCC[C@]12Cc3ccccc3C(O1)c1c(cc(-c3ccccc3)oc1=O)O2 | 13 | -7%[11.5 µM] | . | 2µM* | + | 3.2µM*
C/C=C/COC(=O)c1[nH]c2c(c1C)C(=O)CC(c1ccc(N(C)C)cc1)C2 (stereo not given) | 23* | 1% | -4% | -21% | 20 | -19%
O=C(CNC(=O)c1ccccc1)OC1CCCCC1 | 35* | -9% | 8% | 6% | 56* | 1%
COC(=O)c1ccccc1NC(=O)CSc1nc2ccccc2nc1Cc1ccc(F)cc1 | . | . | 1%[15.4 µM] | . | . | 5%
CCc1nc2sc3c(c2c(=O)n1NC(=O)CCl)CCCC3 | -5 | -2% | 5% | 10% | -13 | 45µM*
Cc1ccc(NS(=O)(=O)c2ccc(C(=O)N3CCCCCCC3)cc2)cc1 | 41* | -7% | 1% | . | 99* | 0%
CSc1cccc(NC(=O)c2ccc(CN3CCc4ccccc4C3)cc2)c1 | 13 | 3% | 5% | ? | 22 | -9%
O=C(NNC(=O)c1ccccc1Br)c1cccs1 | 26* | 4% | 2% | 3% | 65* | 0%
COc1ccc(NC(=O)CC2Sc3ncnn3C2=O)cc1 (stereo not given) | -2 | 5% | -22% | ? | -17 | 0.63µM*
COc1ccc(-c2csc(Nc3cccc(C)n3)n2)cc1C | 56* | -3% | 0% | 3% | 79* | -1%
C/C(CC(=O)Nc1ccc2c(c1)OCCO2)=N\NC(=O)c1ccccc1F | 30* | -1% | -7% | 7% | 79* | -17%
O=C(/C=C/c1ccco1)c1ccccc1O | 33* | ? | 1% | -7% | 59* | 32µM*
COc1ccc2nc3sc(C(=O)Nc4cc(Cl)c(OC)cc4OC)cc3cc2c1 | . | . | -1% | . | . | -10%
Cc1ccc2ncccc2c1NC(=S)NC(=O)c1ccccc1 | 11 | -10% | -2% | ? | -6 | 20µM*
COC(=O)c1ccc(OCC(=O)c2cccc(OC)c2)cc1 | 43* | 3% | 0% | -11% | 65* | 15%
Cc1ccccc1CSc1ccc(-c2cccs2)nn1 | . | . | -1% | . | . | -9%
N#Cc1ccccc1CSc1nnc(-c2ccncc2)o1 | 34* | 0% | -20% | 10% | 49* | -1%
COc1cc(/C=N/NC(=O)COc2ccc(C)cc2)ccc1OC(=O)c1cccs1 | 16* | 4% | 2% | -5% | 13 | -4%
Cc1ccc(S(=O)(=O)c2[nH]c(-c3ccccc3)nc2SC(C)C(=O)O)cc1 (stereo not given) | . | . | -8% | . | . | 3%
COc1cccc(C(=O)NCCC2=CCCCC2)c1OC | 33* | -5% | -4% | -2% | 108* | -8%
CCOC(=O)CNC(=O)CSc1nccn1Cc1ccco1 | -2 | 2% | -2% | -2% | -8 | -25%
